Among the data in PubChem BioAssay AID624412 (The Scripps Research Institute Molecular Screening Center, 2012) are inhibition values, retold here.

SMILES strings stand for the structures. Out of some 1,400 compounds screened, about 1,300 (93%) were called active. So high a share suggests a set chosen from earlier hits. Only a sample is shown. Values without a mark were called inactive. Rule as the data show it: active = inhibition above about 7%; inactive = the rest.

For the test, the system named is methionyl-tRNA synthetase (Trypanosoma brucei brucei). In words: inhibition of trypanosome methionyl-tRNA synthetase – biochemical, luminescence, confirmation (AID 624412). As to conditions: T. brucei MetRS enzyme, luminescence (ATP depletion); at 11.9 µM; active compounds read high.
In general, inhibition refers to the percentage by which the read-out fell short of the control. Take `c1ccc2cc3[nH]c(CN4CCCCC4)nc3cc2c1`: the inhibition is 18.2% (active). The figure for `O=C(Nc1ccccc1)Nc1nnc(COc2ccccc2F)s1` is 30.4% (active). The figure for `CC(C)OCCCNc1ncnc2c1[nH]c1ccc(F)cc12` is 95.6% (active). To `OC(c1cc(Cl)cc(Cl)c1)c1ncc(-c2ccccc2C(F)(F)F)[nH]1` (stereo not drawn) belongs 91.3% (active). `O=C(NCCN1CCOCC1)c1ccccc1N1C(=O)[C@@H]2Cc3c([nH]c4ccccc34)C(c3cccc(Cl)c3)N2C1=O` (stereo partly drawn): the inhibition is 18.1% (active). Turning to `O=S(=O)(NCc1ccc(Cl)cc1Cl)c1cccs1`, the inhibition was 33.5% (active).

With `O=C(Cn1c(NCCO)nc2ccccc21)c1ccc(Cl)cc1Cl`, the inhibition was 5.98% (active). The figure for `Cc1ccc(S(=O)(=O)N(C)C)cc1NC(=O)c1ccc(-n2cncn2)c([N+](=O)[O-])c1` is 69.4% (active); for `Cc1ccc(S(=O)(=O)c2c[nH]c3ccc(C)cc3c2=O)cc1` it is 45.7% (active); for `CCCCCCCC[n+]1cccc(C(=O)N2c3c(nc(N)[nH]c3=O)NC(C)C2C)c1` (stereo not drawn) it is 29.2% (active). To `O=C(CSc1nc2ccccc2[nH]1)N/N=C/C=C\c1ccccc1[N+](=O)[O-]` belongs 21.7% (active); to `Cc1ccc(O)c(CNc2nc3ccccc3[nH]2)c1`, 85.4% (active).

Take `CCN(CC)C(=O)C(=O)c1cn(CC(=O)NCc2ccc3c(c2)OCO3)c2ccccc12`: the inhibition was 79.4% (active). For the compound `Cc1ccc(-c2cnc(C(O)c3cc(Cl)cc(Cl)c3)[nH]2)cc1` (stereo not drawn), the inhibition was 63.9% (active). Regarding `Cc1ccccc1OCC(=O)NNC(=O)c1ccc(-n2cncn2)c([N+](=O)[O-])c1`, the inhibition is 24.7% (active). As to `CC(C)(C)c1ccc(/C=C2\SC(=O)N=C2N)cc1`, the inhibition is 50.9% (active).

With `CC(=O)c1ccc(NC(=O)c2ccc(-n3cncn3)c([N+](=O)[O-])c2)cc1`, the inhibition is 72% (active). The figure for `c1ccc(CN=C2Nc3ccccc3CS2)nc1` is 22% (active); for `O=C1CCCN1CCCNc1ncnc2c1[nH]c1ccccc12` it is 55.3% (active); for `COC(=O)CN1C(=S)N(c2ccccc2)C(=O)C1CC(=O)Nc1ccc(Cl)cc1` (stereo not drawn) it is 27.5% (active). To `NS(=O)(=O)c1ccc(CCNC(=O)Nc2ccc(Cl)cc2)cc1` belongs 37.4% (active). The figure for `Cc1c(CN2CCC(CO)(CCOc3ccccc3)CC2)[nH]c2ccc(Cl)cc12` is 19% (active); for `O=C(CC(=O)Nc1ccc(Cl)c(Cl)c1)N/N=C/c1ccc(O)cc1` it is 17.2% (active). Take `Cc1ccc(N2C(=O)CC(NCc3ccc4c(c3)OCO4)C2=O)cc1Cl` (stereo not drawn): the inhibition was 98.5% (active). In the case of `COc1ccc(CCn2ccc(O)c(Cc3ccc(Cl)cc3Cl)c2=O)cc1OC`, the inhibition is 11.8% (active).

As to `CSc1nsc(NC(=O)Nc2ccccc2)n1`, the inhibition was 39.8% (active). As for `CN(C(=O)CSc1nnc(Nc2ccccc2)s1)C1CCS(=O)(=O)C1` (stereo not drawn), the inhibition is 12.5% (active). As to `Cc1ccc(CNC(=O)CSc2nnc3c(n2)[nH]c2ccc(F)cc23)cc1`, the inhibition was 78% (active). To `CCCCCn1nnnc1-c1nc2cc3ccccc3cc2[nH]c1=O` belongs 42.4% (active).

Take `O=C(CSCC(=O)Nc1cccc([N+](=O)[O-])c1)Nc1ccccc1`: the inhibition was 17% (active).

As for `O=C(Nc1ccc(S(=O)(=O)Nc2ncccn2)cc1)c1cncc(Br)c1`, the inhibition was 2.54%.

For `O=S(=O)(c1ccc(Br)cc1)N1CCC(c2nc3ccccc3[nH]2)CC1`, the inhibition was 20.5% (active). To `c1ccc2cc3c(NCCN4CCOCC4)ccnc3cc2c1` belongs 50.4% (active); to `CN(C(=O)CSc1nnc(-c2c[nH]c3ccccc23)o1)C1CCS(=O)(=O)C1` (stereo not drawn), 21.9% (active); to `O=C(O)c1ccc(NS(=O)(=O)c2ccc3c(c2)C(=O)c2cc(S(=O)(=O)Nc4ccc(C(=O)O)cc4)ccc2-3)cc1`, 13.4% (active). To `O=C(/C(=N\O)n1cncn1)c1ccc(Br)cc1Br` belongs 18.3% (active); to `Clc1ccccc1SCc1nc2ccccc2[nH]1`, 10.1% (active). To `O=C(NNc1cc(Cl)cc(Cl)c1)c1c(F)cccc1Cl` belongs 66.4% (active); to `O=C(O)CCn1c(O)c(C=C2N=c3ccccc3=N2)sc1=S`, 42.3% (active); to `CC(=N\NC(=O)c1cc(Br)ccc1O)/C(=N/O)C(=O)Nc1ccccc1`, 18.2% (active).

As for `O=C(NCC(O)c1nc2ccccc2[nH]1)c1ccc(Br)cc1` (stereo not drawn), the inhibition was 31.1% (active). To `Cc1ccc(S(=O)(=O)c2c[nH]c3ccc(Cl)cc3c2=O)cc1` belongs 85.2% (active); to `CCCCN1C[C@H](c2ccc(Br)cc2)[C@@H](CC(=O)Nc2ccc(Br)cc2)C1=O`, 62.2% (active); to `COc1ccccc1-n1c(SCC(=O)Nc2ccc(Cl)cc2)nc(O)c(Cc2ccccc2)c1=O`, 77.2% (active).

With `Cc1cc(C)cc(NC(=O)N(C)Cc2ccccc2)c1`, the inhibition was 3.08%. To `O=[N+]([O-])c1ccc(N2CCN(c3ccc(O)cc3)CC2)c(Cl)c1` belongs 10.9% (active). To `O=C(Nc1ccc(Cl)cc1)N1CCc2[nH]c3ccccc3c2C1` belongs 20.4% (active); to `COC(=O)/C(=C\Nc1ccccc1)NC(=O)c1ccc(Cl)cc1Cl`, 78% (active). The figure for `S=c1[nH]nc(CSCc2ccc(Cl)cc2Cl)n1-c1ccccc1` is 13.2% (active); for `Oc1[nH]c2ccc(Br)cc2c1N=Nc1nn[nH]n1` it is 14.6% (active). Take `Cc1ccc(NC(=O)C(C)c2cccc(C(=O)c3ccccc3)c2)cc1` (stereo not drawn): the inhibition was 85.5% (active).

Take `COc1ccc(NC(=O)C(NC(C)=O)C(=O)NCc2ccccc2Cl)cc1` (stereo not drawn): the inhibition was 17.9% (active). For `Clc1ccc(-c2cc(C3CCNCC3)[nH]n2)c(Cl)c1`, the inhibition is 52.6% (active). The figure for `NC1=NC(=O)S/C1=C\c1ccc(O)cc1` is 40.1% (active). On to `O=C(NNC(=O)c1ccc(-n2cncn2)c([N+](=O)[O-])c1)c1ccccc1`, for which the inhibition was 50.4% (active). The figure for `Fc1ccc(NC(=S)N2CCc3[nH]c4ccccc4c3C2)cc1` is 35.4% (active); for `COc1ccc(OCC(O)CNC(=O)Nc2ccc(Cl)cc2)cc1` (stereo not drawn) it is 78% (active); for `Cn1c(CCCOc2ccc(Cl)cc2Cl)n[nH]c1=S` it is 12.2% (active).

As to `OCCNc1nc2ccccc2n1-c1ncnc2sc3c(c12)CCC3`, the inhibition was 29.7% (active). Regarding `O=C(Nc1cccc([N+](=O)[O-])c1)N1CCc2ccccc2C1`, the inhibition was 25.6% (active).

In the case of `CCCCN(C)Cc1c(C)[nH]c2ccc(Cl)cc2c1=O`, the inhibition is 67.1% (active). For `O=C(NCc1cccc(CNC(=O)Nc2cccc(O)c2)c1)Nc1cccc(O)c1`, the inhibition was 17.5% (active). The figure for `CCO[C@@H]1OC(C(=O)NCc2nc3ccccc3[nH]2)=C[C@H](C2CCCCC2)[C@H]1CCCO` is 48.9% (active); for `O=C(Cn1c2[n+](c3ccc(C(F)(F)F)cc31)CCCCC2)Nc1c(F)cccc1F` it is 29.8% (active). The figure for `CCN1CCCC1CNc1ncnc2c1[nH]c1ccc(F)cc12` (stereo not drawn) is 53.7% (active); for `O=C(Cc1ccc(S(=O)(=O)N2CCOCC2)s1)Nc1ccc(Br)c(C(F)(F)F)c1` it is 33.2% (active). To `O=C(OCc1nc2ccccc2[nH]1)C1CCCCC1` belongs 27.3% (active). For `COc1ccc(-c2[nH]ncc2/C=N/NC(=O)c2cc(Br)ccc2O)c(OC)c1`, the inhibition was 12.1% (active).
